According to ChEMBL document CHEMBL3988442, “University of Dundee, Small-Polar-MMV Screening Library” (2021):
Hit rate of the full screen: of about 48,000 compounds, about 13,000 (27%) showed an effect of 50% or more. Some of the results follow.

Each compound was assayed on Wolbachia pipientis (assay: Anti-Wolbachia Cell-Based Screen). Settings: 5 µM.
Format: functional
Set-up: scale not given: in the data most compounds retested in dose-response had high values

Compound	Percent Effect [%]
CCn1c(N)nc2cc(C(=O)N3CCN(c4ccncc4)CC3)cnc21	-2.234
O=C(NCCN1CCOCC1)c1ccc(OCc2ccccc2)nc1	-12.09
c1ccc(-c2nnc(CNCC3CCCN3c3cccnn3)o2)cc1 (configuration not stated)	-18.66
COCCN1C[C@H]2CC[C@@H]1CN(Cc1nc3ccccc3n1C)C2	17.95
CN1CCCN(C(=O)NCCOc2ccc3c(c2)OCO3)CC1	115.1
Cn1nc(Br)c2c(=O)n(CCc3ccccc3)cnc21	-21.91
O=C(C1CCC1)N1CCn2c(COc3ncccn3)nnc2C1	-0.8888
Cc1nccn1CC1CCCN1CCCc1nc(-c2cccs2)no1 (configuration not stated)	8.035
CCc1noc(C)c1C(=O)NCc1ccccn1	-15.45
Cc1ccc(C)c(CC(=O)NC2CCS(=O)(=O)CC2)c1	-1.123
Cc1nc(C)n(CC2CCCN(Cc3nc(C)c(C)o3)C2)n1 (configuration not stated)	2.327
O=C(c1ccc[nH]1)N1C[C@H]2CC[C@@H]1CN(c1ncccn1)C2	-10.43
O=C(NCC1CC1)C1CCC2(CCN(C(=O)c3cnccn3)CC2)O1 (configuration not stated)	100.2
CCc1nccn1CCC(=O)N1CCCC1c1ccc(F)cc1 (configuration not stated)	18.71
Cc1cnn(CCNCc2csc(-c3ccc(F)cc3)n2)c1	0.7899
CCc1cccc(NC(=O)NC2CCc3nc(C)nn3C2)c1 (configuration not stated)	-9.583
Cc1cc(C)n(CC2CCCCN2CC(=O)Nc2nnc(C)s2)n1 (configuration not stated)	-11.09
COC[C@]1(O)CCN(Cc2c[nH]c(CC3CCCC3)n2)CC1(C)C	12.99
CC(C)(C)c1c[nH]c([C@@H]2COCCN2C2CCOCC2)n1	1.318
COCCOc1ccc(-c2noc([C@@H]3CCCN3)n2)cn1	7.967
Cc1nn2c(N3CCCC(C(N)=O)C3)cc(-c3ccccc3)nc2c1C (configuration not stated)	-84.47
Cc1cccc(NC2CCN(C(=O)Nc3ccc(F)c(F)c3)CC2)n1	86.81

Compound	Percent Effect [%]
Cc1ccc2c(c1)c(CNC(=O)C1CC(=O)N(C3CCCC3)C1)nn2C (configuration not stated)	-26.6
CN(C)Cc1nc(C(C)(C)NC(=O)c2nc3ccccc3s2)no1	8.405
CCOC(C)C(=O)NCc1ccc(N(C)C)cc1 (configuration not stated)	106.9
Cc1cc2c(=O)n3c(nc2s1)CCN(C(=O)c1ccncc1)CC3	-15.49
O=C(c1ccncc1)N1C[C@@H]2CC[C@H](C1)N(C(=O)N1CCOCC1)C2	7.35
COCC(=O)N1CCCC(COc2ccccc2C)C1 (configuration not stated)	-17.48
O=C1CCC2(CCNCC2)CN1CCCOc1cccnc1	-10.24
CCOCC(=O)N1CCc2c(CN(C)C)nn(C(C)C)c2C1.O=C(O)C(F)(F)F	-22.21
CNc1cccc(CC2COCCN(C(=O)c3cncs3)C2)n1 (configuration not stated)	126.5
CC(O)c1cccc(N2CCC3(CCC(=O)N(C4CCCC4)C3)CC2)n1 (configuration not stated)	47.1
Cc1nc(CCCNC(=O)c2coc(CN3CCOCC3)c2)sc1C	-5.742
COc1ccc(Cl)cc1CS(=O)(=O)Cc1cc(C)on1	6.419
Cc1cccc(C(=O)N2C[C@@H](OCc3cccnc3)[C@H]3OCCC[C@@H]32)n1.O=C(O)C(F)(F)F.O=C(O)C(F)(F)F	19.74
CCC(C)CNc1ccc2oc(COC)nc2c1 (configuration not stated)	-9.605
COc1c(CNCc2ccccc2Cn2ccnc2)c(C)nn1C	97.96
Cn1cccc1C(=O)NC[C@H]1C[C@@H]2CN(C(=O)c3ccno3)C[C@H]2O1	1.866
CC(C)N1CCCC(C(=O)N2CCN(c3nsc4ccccc34)CC2)C1 (configuration not stated)	104.9
CN(C)Cc1cccc(-c2cccnc2C(=O)NCc2ccccn2)c1	107.8
Cc1ccc2cc(C(=O)N3CCN(C(=O)N(C)C)CC3)ccc2n1	1.001
CCN1CCC12CCN(C(=O)c1ccsc1)C2.O=C(O)C(F)(F)F (configuration not stated)	-5.276
CCOc1ccc(S(=O)(=O)NCc2cccnc2N(C)C)cc1	-21.99
Cc1c(C)n(-c2ccccn2)c2nc3c(c(N)c12)CCCC3	16.56

Compound	Percent Effect [%]
O=C(c1c2c(NCC3CC3)ncnc2n2ccccc12)N1CCCC1	17.48
CCC[C@H]1CN(CCS(C)(=O)=O)C[C@@H]1NC(=O)c1cc[nH]n1	-12.34
CN(C)c1ccnc(N2CCC(NCCOc3ccccc3)CC2)n1	-8.661
Cn1ccnc1CN1CCc2ncnc(N3CCCC(C#N)C3)c2CC1 (configuration not stated)	91.92
Cc1nc(NC(C)C)nc2c1CN(Cc1nccn1C)CC2	3.247
Cc1nc(N2CCN3CCCCC3C2)nc2cc(S(C)(=O)=O)ccc12 (configuration not stated)	-5.317
CCc1noc(CN(C)C(=O)COc2cccc(Cl)c2C)n1	4.111
Cc1cc(C2CCCN(Cc3ncc(C)o3)C2)n[nH]1 (configuration not stated)	-4.273
CNC(=O)Cc1ccc(NC(=O)NCc2ncc(C)s2)cc1	-0.2896
COc1ccc(N2CCN(C(=O)Cn3nccc3C)CC2(C)C)cc1	3.492
Cc1ccc(CNS(=O)(=O)CCCC#N)cc1F	111.5
CN(C)c1ncccc1C(=O)N1CCN(C2=NCC(C)(C)S2)CC1	-14.23
COc1cccc(-n2cc(CN(C)Cc3ccnc(C(C)C)n3)cn2)c1	92.54
CCN(CC)Cc1ccc(C(=O)NC2CCc3ccccc32)o1 (configuration not stated)	-6.624
Cn1cc(NC(=O)N2CCC(CN3CCCC3)CC2)ccc1=O	-5.518
Cc1ccc(Sc2ccc(N3CCCC(C(=O)O)C3)nn2)cc1 (configuration not stated)	-25.21
CCS(=O)(=O)NCCCNC1CSCCc2ccccc21 (configuration not stated)	1.268
O=C(O)C(F)(F)F.O=C1NC2(CCN(CC3CC3)CC2)CC1c1ccccc1 (configuration not stated)	-3.708
COC[C@@]12CCC[C@@H]1CN(C(=O)N1CCCC1)C2	106.2
COc1ccc2[nH]c3c(c2c1)CN(c1cc(NCCO)nc(N)n1)CC3	97.63
O=C(CN1CCCCC1Cn1cncn1)NCc1ccccn1 (configuration not stated)	-8.236
CC(NCc1ccnc(OC2CCC2)c1)c1cnn(C)c1 (configuration not stated)	127.4

Compound	Percent Effect [%]
Cc1cc(C)n(C2CN(CC(=O)NC3CCOCC3)C2)n1	-6.139
CN(C)S(=O)(=O)N1CCCC(c2cccc(Cc3ccc(Cl)cc3)n2)C1 (configuration not stated)	74.08
CCc1c(NCc2cccnc2)cnn1CC(C)C	-15.31
CCSCC(C)NCc1nn(C)c2ccc(C)cc12 (configuration not stated)	-30.17
CCN(CC)C(=O)CN(C)C(=O)c1cc(-c2cccc(Cl)c2)no1	-12
CC(C)=CCN1CCN(S(=O)(=O)c2cn(C)cn2)[C@H]2CS(=O)(=O)C[C@H]21	-6.169
CN1CC(=O)N(c2ccccc2)CC12CCN(Cc1nccs1)C2.O=C(O)C(F)(F)F.O=C(O)C(F)(F)F (configuration not stated)	-23.26
CN(C(=O)CN1CCCC1Cc1ccccc1)c1ccccc1 (configuration not stated)	21.48
O=C(NCc1ccccn1)NCC(c1ccco1)N1CCCC1 (configuration not stated)	11.6
Cn1ncc2c1C(COCC1CC1)CN(Cc1ccco1)C2 (configuration not stated)	-0.8913
Cn1nc(C2CN(C(=O)c3ccncc3)C2)c2nccnc21	104.9
Cc1cnc(C(=O)N2Cc3ncn(C)c3C(COCC(C)C)C2)cn1.O=C(O)C(F)(F)F (configuration not stated)	101.6
CN1CCN(C(=O)Cc2ccc(F)cc2)Cc2cccnc21.O=C(O)C(F)(F)F	-3.35
CCCS(=O)(=O)N1C[C@H]2OC(=O)N(CCc3cccc(Cl)c3)[C@H]2C1	-3.172
Cc1cc(CN(Cc2cccs2)CC2CCCO2)no1 (configuration not stated)	-7.251
COc1ncnc(N)c1CNCC(C)Oc1ccccc1Cl (configuration not stated)	-1.664
CN1CCN(C2CCN(CC(=O)NCC(F)(F)F)CC2)C1=O	-4.835
Cc1ccc(C2(O)CCN(C(=O)CCn3ccc(=O)[nH]c3=O)CC2)nc1	97.51
CCOc1ccnc(N2CCN(C(=O)c3cccnc3O)CC2)n1	-0.2095
O=C(CCc1ccccn1)N1CCCN(C(=O)CC2CCCC2)CC1	129.1
Cn1nc(C2CC2)c2c1NC(=O)CC2c1ccc(CN2CCCCC2)s1 (configuration not stated)	-3.758
CCOCc1cnc2n1CCN(C(=O)Cc1ccco1)C2C (configuration not stated)	-11.07

Compound	Percent Effect [%]
NC(=O)c1cccc(CC2CCN(C(=O)CCc3cccc(F)c3)C2)c1 (configuration not stated)	-3.46
Cc1ncc2c(n1)CN(Cc1cccc3c1OCCO3)CC2	-20.45
CN(C(=O)OC(C)(C)C)C1CCN(C(=O)c2cc(Cl)c[nH]2)C1 (configuration not stated)	3.471
CC(C)C1CN(Cc2nccn2C)CCC(=O)N1CC1CC1 (configuration not stated)	-0.2084
c1ccc(Oc2cc(CNCC3CNc4ccnn4C3)ccn2)cc1 (configuration not stated)	3.776
O=C(CS(=O)(=O)Cc1cc(Cl)c2c(c1)OCO2)N1CCCC1	112.9
Cc1c(F)cc(C(=O)O)cc1S(=O)(=O)Nc1ccc2c(c1)OCCO2	-12.89
CC(C)(C)c1n[nH]cc1CNC1CCC(OCC(F)(F)F)CC1.Cl (configuration not stated)	88.78
CCN1C(=O)CC(c2cnn(C)c2)C12CCN(C(=O)c1ccc[nH]1)CC2 (configuration not stated)	13.05
COc1ccccc1CC(=O)NCc1c(C)nc2cc(=O)[nH]n2c1C	-0.07038
COCCn1cc(C(=O)N2CCCC2c2cc(C)on2)c2ccccc21 (configuration not stated)	-11.13
CN(C)C(=O)N1CCn2nc(CNC(=O)CCc3ccccn3)cc2C1	5.444
O=C(CN1CCc2cncnc2C1)NCCOc1ccccc1	-0.7298
Cc1cccc(C(C(=O)NCCn2cccc2)N(C)C)c1 (configuration not stated)	-2.901
CCc1nnc(Nc2cc(C)nc(C3CCN(c4ccncn4)C3)n2)s1 (configuration not stated)	171.2
COC(=O)N1CCCC(C(=O)N(C)C)C1 (configuration not stated)	5.213
O=C(c1ccc2c(c1)CCC2)N1CCn2ncnc2C1	98.73
CCOCc1nnc(NCc2cccc(C)c2)o1	-20.23
CC(C)c1nn(C)c(N(C)C)c1CNCc1ccccc1CN(C)C	-8.36
